The source of these data is PubChem BioAssay (EPA / NIEHS).

Assay [1] is described as follows: BSK_CASM3C_SRB: Viability Assessment in the BioMAP Diversity Plus: CASM3C Assay (AID 2283050).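 Also: total protein by SRB staining as cytotoxicity measure in parallel cultures; cells exposed to compound for 24 h.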 To be noted: primary human coronary artery smooth muscle cells.
Read-out in assay [2]: Thrombomodulin, THBD (gene 7056)
The assay can be described thus: BSK_CASM3C_Thrombomodulin: BioMAP Diversity Plus: CASM3C Assay for Thrombomodulin Biomarker Activity (AID 2283051).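 Also: thrombomodulin protein level measured by ELISA 24 h after dosing.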 To be noted: primary human coronary artery smooth muscle cells; actives raise or lower the signal.

Read-out in assay [3]: Tissue Factor, F3 (gene 2152)
Nature of the assay: BSK_CASM3C_TissueFactor: BioMAP Diversity Plus: CASM3C Assay for Tissue Factor Biomarker Activity (AID 2283052).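 Also: cell surface tissue factor protein level read by ELISA.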 The following applies: primary human coronary artery smooth muscle cells; actives raise or lower the signal.

Read-out in assay [4]: Interferon-gamma inducible Protein 10 (IP10), CXCL10 (gene 3627)
The assay can be described thus: BSK_hDFCGF_IP10: BioMAP Diversity Plus: hDFCGF Assay for Interferon-gamma inducible Protein 10 (IP10) Biomarker Activity (AID 2283053). The following applies: primary human foreskin fibroblasts; actives raise or lower the signal. The method, boiled down: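 IP-10 levels, quantified by ELISA, are taken from human foreskin fibroblast cultures 24 h after chemical treatment, with DMSO serving as negative control and baseline for bidirectional analysis.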

Read-out in assay [5]: Urokinase-type plasminogen activator receptor (uPAR), PLAUR (gene 5329)
Nature of the assay: BSK_CASM3C_uPAR: BioMAP Diversity Plus: CASM3C Assay for Urokinase-type plasminogen activator receptor (uPAR) Biomarker Activity (AID 2283054).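 Also: cell-surface uPAR protein level quantified by ELISA.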 The following applies: primary human coronary artery smooth muscle cells; actives raise or lower the signal.

Read-out in assay [6]: Vascular cell adhesion molecule 1 (VCAM1), VCAM1 (gene 7412)
Nature of the assay: BSK_CASM3C_VCAM1: BioMAP Diversity Plus: CASM3C Assay for Vascular cell adhesion molecule 1 (VCAM1) Biomarker Activity (AID 2283055).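 Also: VCAM-1 protein level quantified by ELISA on the cells.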 The following applies: primary human coronary artery smooth muscle cells; actives raise or lower the signal.

Read-out in assay [7]: Collagen III, COL3A1 (gene 1281)
Nature of the assay: BSK_hDFCGF_CollagenIII: BioMAP Diversity Plus: hDFCGF Assay for Collagen III Biomarker Activity (AID 2283056). The following applies: primary human foreskin fibroblasts; actives raise or lower the signal. The essentials: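 Response relative to DMSO, fitted in both directions, reflects ELISA-measured collagen III in human primary skin fibroblasts 24 h after compound addition.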

Read-out in assay [8]: Interleukin-8 (IL8), CXCL8 (gene 3576)
Nature of the assay: BSK_hDFCGF_IL8: BioMAP Diversity Plus: hDFCGF Assay for Interleukin-8 (IL8) Biomarker Activity (AID 2283058). To be noted: primary human foreskin fibroblasts; actives raise or lower the signal. The method, boiled down:
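Fibroblast monolayers (human foreskin, hDFCGF) received test chemical for 24 h before ELISA detection of IL-8; either increases or decreases relative to DMSO count as activity.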

A short description of assay [9]: BSK_hDFCGF_Proliferation: Cell Proliferation Assessment in the BioMAP Diversity Plus: hDFCGF Assay (AID 2283059).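 Also: curves fitted for both rise and fall of signal versus DMSO baseline.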 The following applies: primary human foreskin fibroblasts. The method, boiled down: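 Steps: dose primary human dermal fibroblasts (foreskin); […] fix in 10% TCA; stain with 0.1% SRB; read 560 nm; fit gain or loss of signal against DMSO.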

Read-out in assay [10]: Epidermal growth factor receptor (EGFR), EGFR (gene 1956)
The assay can be described thus: BSK_hDFCGF_EGFR: BioMAP Diversity Plus: hDFCGF Assay for Epidermal growth factor receptor (EGFR) Biomarker Activity (AID 2283057). The following applies: primary human foreskin fibroblasts; actives raise or lower the signal. The essentials: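 Measured by ELISA: EGFR levels on primary human foreskin fibroblasts 24 h after chemical treatment, analysed relative to DMSO with bidirectional fitting.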

Where “and” joins values, the source holds several entries; their conditions need not be identical. Equal entries are not always repeated. The source holds several records for some structures; these can differ, active in one and inactive in another. Calls of active or inactive are those of the source. The calls were made as follows: active = hit-call score of the fitted dose curve at least 0.9, where 1 is the maximum; inactive = score below 0.9.

In the case of `FC(F)(F)C(F)(F)C(F)(F)C(F)(F)C(F)(F)C(F)(F)C(F)(F)I`, the result in assay [1], in assay [2], in assay [3], in assay [4], in assay [5] and in assay [6] was inactive. Besides, the result in assay [7], in assay [8] and in assay [9] was inactive. Further, in [9], the AC50 – broadly, the concentration at which the activity in the assay is half-maximal – was 2.64 µM (active).
Take `CCCCCCC(C)OC(=O)CCCCC(=O)OC(C)CCCCCC` (stereo unspecified): the result in assay [1], in assay [2], in [3], in [4], in assay [5] and in assay [6] was inactive. In addition, the outcome in assay [7], in assay [8] and in assay [9] was inactive.
`OCC(F)(F)C(F)(F)C(F)(F)C(F)F`: the outcome in assay [1], in assay [2], in [3], in assay [4], in assay [5] and in [6] was inactive. The outcome in assay [7], in assay [8] and in assay [9] was inactive.
In the case of `FC(F)(F)C(F)(F)CNCC(F)(F)C(F)(F)F`, the outcome in assay [1], in assay [2], in [3], in assay [4], in assay [5] and in [6] was inactive. Besides, the result in [7], in assay [8] and in [9] was inactive.
On to `C=C(C)C(=O)OCC(F)(F)C(F)(F)C(F)(F)C(F)(F)C(F)(F)C(F)(F)C(F)(F)F`, for which the outcome in assay [1], in [2], in [3], in assay [4], in [5] and in [6] was inactive. Besides, the outcome in assay [7], in assay [10], in [8] and in assay [9] was inactive.
In the case of `OCC(F)(F)C(F)(F)C(F)(F)F`, the outcome in [1], in assay [2], in assay [3], in [4], in [5] and in assay [6] was inactive. Moreover, the outcome in [7], in assay [8] and in assay [9] was inactive.
Take `CS(C)(=O)=O`: the result in assay [1], in assay [2], in [3], in assay [4], in assay [5] and in assay [6] was inactive. Also, the outcome in [7], in assay [8] and in assay [9] was inactive.
`C=C(C)C(=O)OCCC(F)(F)C(F)(F)C(F)(F)C(F)(F)C(F)(C(F)(F)F)C(F)(F)F`: the outcome in assay [1], in assay [2], in assay [3], in assay [4], in [5] and in [6] was inactive. For the same compound, the outcome in assay [7], in assay [8] and in assay [9] was inactive.
For `C=CC(=O)OCC(F)(F)C(F)(F)C(F)(F)C(F)(F)C(F)(F)C(F)(F)C(F)(F)F`, the outcome in assay [1], in [2], in assay [3], in assay [4], in assay [5] and in [6] was inactive. Also, the result in [7] and in assay [8] was inactive. In addition, the AC50 in assay [9] is 17.5 µM (active) and 46.3 µM (active).
Take `CCN(CC)c1ccc2c(C)cc(=O)oc2c1`: the outcome in assay [1], in [2], in assay [3], in assay [4], in [5] and in assay [6] was inactive. For the same compound, the outcome in [7] and in assay [8] was inactive. For the same compound, the AC50 in [9] is 24 µM (active).
Take `OCCCC(F)(F)C(F)(F)C(F)(F)F`: the result in assay [1], in assay [2], in [3], in assay [4], in assay [5] and in assay [6] was inactive. The result in [7], in assay [8] and in [9] was inactive.
For the compound `FC1CC(F)(F)C(F)(F)C1(F)F` (stereo unspecified), the result in assay [1], in assay [2], in assay [3], in assay [4], in [5] and in assay [6] was inactive. Besides, the result in assay [7], in assay [10], in assay [8] and in assay [9] was inactive.
Regarding `CCc1ccc(C(c2ccc(CC)cc2)C(Cl)Cl)cc1`, the result in [1], in assay [2], in [5], in assay [6] and in assay [8] was inactive. Moreover, the AC50 in assay [3] was 5.97 µM (active); in assay [4], 26.2 µM (active); in assay [7] it was 20 µM (active); in assay [9], 4.45 µM (active).
`O=C(O)C(F)(F)C(F)(F)F`: the result in assay [1], in [2], in assay [3], in assay [4], in assay [5] and in [6] was inactive. Besides, the result in [7], in assay [8] and in [9] was inactive.
For the compound `O=C(O)C(F)(F)C(F)(F)C(F)(F)F`, the result in [1], in assay [2], in assay [3], in assay [4], in [5] and in [6] was inactive. For the same compound, the outcome in [7], in [8] and in assay [9] was inactive.
Regarding `C=CC/C=C/C/C=C/C/C=C/C`, the outcome in assay [1], in assay [2], in [3], in assay [4], in assay [5] and in assay [6] was inactive. The outcome in [7], in assay [8] and in assay [9] was inactive.
Turning to `CO[Si](OC)(c1ccccc1)c1ccccc1`, the AC50 was 31.1 µM (active) in assay [1]; 30.7 µM (active) in [3]; 29.5 µM (active) in assay [5]; 35.7 µM (active) in assay [6]; 32 µM (active) in assay [7]; 28.1 µM (active) in assay [9]. The result in assay [2], in assay [4] and in [8] was inactive.
Take `O=S(=O)(OCC(F)F)C(F)(F)F`: the outcome in [1], in [2], in assay [3], in [4], in assay [5] and in assay [6] was inactive. Moreover, the outcome in assay [7], in assay [8] and in assay [9] was inactive.
In the case of `O=C(O)C(F)(F)C(F)(F)C(F)F`, the outcome in assay [1], in assay [2], in [3], in assay [4], in assay [5] and in assay [6] was inactive. Besides, the outcome in [7], in assay [8] and in [9] was inactive.
Regarding `O[Si](c1ccccc1)(c1ccccc1)c1ccccc1`, the result in assay [1], in assay [2], in assay [3], in assay [4], in [5] and in [6] was inactive. Besides, the outcome in assay [8] was inactive. Moreover, the AC50 in [7] was 7.56 µM (active); in assay [9], 20 µM (active).
On to `O=C(CC(=O)C(F)(F)C(F)(F)F)C(F)(F)F`, for which the outcome in assay [1], in [2], in assay [3], in assay [4], in assay [5] and in assay [6] was inactive. For the same compound, the outcome in assay [7], in assay [8] and in [9] was inactive.
With `O=S(=O)(OCCOC(F)(F)F)C(F)(F)F`, the result in assay [1], in assay [2], in assay [3], in [4], in [5] and in assay [6] was inactive. The result in assay [7], in assay [8] and in [9] was inactive.
